Screens from PubChem BioAssay.
This is a sample that favours compounds with a hit; in the whole collection about 21% have one here.
DRD3 antagonist: qHTS of D3 Dopamine Receptor Antagonist: qHTS | D(3) dopamine receptor (Homo sapiens), P35462 | D3R cells, DiscoveRx beta-arrestin luminescence, antagonist mode; stronger effect = lower value | max response, negative = inhibition, % | hit rate 2.5% among 360,000; in the data active = max response below about -50%; inconclusive = no clear call, values can overlap the other calls; note: % is set by controls: 0 for no effect and ±100 for the full control effect
Target sequence (P35462 whole entry, looked up): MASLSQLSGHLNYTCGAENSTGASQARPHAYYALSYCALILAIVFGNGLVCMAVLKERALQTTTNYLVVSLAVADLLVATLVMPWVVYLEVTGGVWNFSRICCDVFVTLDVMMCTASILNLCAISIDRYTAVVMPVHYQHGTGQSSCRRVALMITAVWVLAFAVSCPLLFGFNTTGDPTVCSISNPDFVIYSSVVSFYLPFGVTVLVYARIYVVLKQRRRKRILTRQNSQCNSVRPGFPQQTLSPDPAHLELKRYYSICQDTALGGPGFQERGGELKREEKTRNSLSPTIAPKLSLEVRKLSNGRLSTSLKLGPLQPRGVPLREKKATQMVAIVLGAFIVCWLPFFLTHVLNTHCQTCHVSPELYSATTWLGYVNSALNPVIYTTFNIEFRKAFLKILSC
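Cells plated overnight at 1500 cells/well, then exposed to library compounds with dopamine controls for 90 minutes at 37 degrees C. DiscoveRx reagent added for 30–60 minutes at room temperature; luminescence read, quantitative HTS format.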
TDP1 cell CPT: qHTS for Inhibitors of human tyrosyl-DNA phosphodiesterase 1 (TDP1): qHTS in cells in presence of CPT. chicken DT40 Tdp1-/-;hTDP1 cells + 20 nM CPT, ATP luminescence, 48 h. Potency, µM (doses to about 46.2 µM), inactives show at the highest dose activity change, negative = growth inhibition, most hits filed as inhibitors. hit rate 12% among 420,000. AID 686979, 2013; note: potency is the fitted concentration of half-maximal effect; % is set by controls: 0 for no effect and ±100 for the full control effect; nearly all actives have a fitted effect of over 55% in size
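Cell growth measured by CellTiter-Glo luminescence after a minimum 48 h, 37 C compound exposure with 20 nM CPT in Tdp1-knockout DT40 cells stably expressing hTDP1, seeded 400/well; qHTS titration format.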
ClpP mod: qHTS Assay for Activators of ClpP. Potency, µM (doses to about 57.5 µM), for the others: top-dose activity change, negative = active. AID 651965, 2013. ATP-dependent Clp protease proteolytic subunit (Bacillus subtilis (strain 168)), P80244. hit rate 1.9% among 340,000. purified B. subtilis ClpP, FRET peptide cleavage, 20 min; active = well fitted falling curve with a large enough effect; inconclusive = small, poorly fitted or top-dose-only effect; inactive = no such curve, though single readings can be large or run the other way; note: potency is the fitted concentration of half-maximal effect; the source files actives as falling curves though it sought activators and does not explain the sign; nearly all actives have a fitted effect of over 65% in size
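ClpP 10 microg/mL final, pH 8 Tris/KCl buffer with BSA, glycerol, Tween-20; compound pinned in; FRET-FV substrate; RT 20 min; Ex320/Em430; ΔFRET vs ADEP 5.8 microM, DMSO, no enzyme.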
TDP1 cell noCPT: qHTS for Inhibitors of human tyrosyl-DNA phosphodiesterase 1 (TDP1): qHTS in cells in absence of CPT | DT40 Tdp1-/- hTDP1 cells, no CPT, ATP luminescence, 48 h | Potency, µM (top dose mostly 46.2 µM), for inactives: top-dose activity change, negative = growth inhibition, usual class: inhibitors | hit rate 15% among 420,000 | AID 686978, 2013; note: potency is the fitted concentration of half-maximal effect; % is set by controls: 0 for no effect and ±100 for the full control effect; nearly all actives have a fitted effect of over 55% in size
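DT40 Tdp1-/-;hTDP1 cells, no CPT (DMSO vehicle only), 400 cells/well; compounds pin-transferred; ≥48 hr, 37 °C; CellTiter-Glo 30 min RT dark, luminescence read.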
IL1B secr inh: qHTS for Inhibitors of Inflammasome Signaling: IL-1-beta AlphaLISA Primary Screen | THP-1 LPS/ATP IL-1B secretion, AlphaLISA, 16 h; stronger effect = lower value | activity change, % at 57.5 µM | hit rate 4.7% among 360,000 | AID 743279, 2014; in the data active = activity change below about -50%; inconclusive = mostly about -30% to -49%; note: % is set by controls: 0 for no effect and ±100 for the full control effect
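Secreted IL-1B measured by AlphaLISA bead assay after 16 h compound exposure of THP-1 cells; compounds (final up to 57.5 uM) added 1 h before LPS (250 ng/mL) and ATP (1.25 mM) stimulation; lower signal means less secretion.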
D3 ag: qHTS of D3 Dopamine Receptor Agonist: qHTS; D(3) dopamine receptor (Homo sapiens), P35462; AID 652048, 2013; hit rate 0.58% among 410,000; max activation, %; D3R DiscoveRx beta-arrestin cells, luminescence, 90 min; in the data active = max activation above about 30%; note: 0% is about no effect
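Agonist-mode cell screen: cells plated at 1500/well and incubated overnight at 37 °C, then exposed to library compounds for 90 min at 37 °C. Detection reagent was added for 30–60 min at room temperature, and luminescence was read.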
* = called active by the depositor; ? = inconclusive; . = not tested or not shown; ! = not confirmed by another sample. Unless noted, calls come from the whole dose curve; as a rule, active = well fitted inhibition curve with a large enough effect; inconclusive = small, poorly fitted or top-dose-only effect; inactive = flat fitted curve, though single readings scatter.

SMILES | DRD3 antagonist | TDP1 cell CPT | ClpP mod | TDP1 cell noCPT | IL1B secr inh | D3 ag
Cc1nc2sc(C(=O)Nc3ccc(F)cc3)c(N)c2c(-c2ccc(Br)cc2)c1C(=O)Nc1ccc(Cl)cc1 | . | ? | -3% | ? | . | 2
Cc1ccc(/C(N)=N/OC(=O)N2c3ccccc3Sc3ccccc32)cc1 | -1 | ? | -1% | 21µM* | -5 | 8
COc1ccc(Cl)cc1Cn1c(C)c(C(=O)NCc2cccc(C(F)(F)F)c2)sc1=O | -60* | ? | 0% | ? | -59* | -4
O=C(COc1ccc(F)cc1)Nc1ccc2nc(SCC(=O)N3CCOCC3)sc2c1 | . | 10µM* | -2% | 12µM* | . | -14
COc1ccccc1NC(=O)c1nc(SCc2ccc(F)cc2)ncc1Cl | . | -20% | 2% | -10% | . | 4
O=C(N/N=C/c1cccc([N+](=O)[O-])c1)c1cccc(Br)c1 | -29 | ? | 1% | -16% | 2 | -7
c1ccc2nc(N3CCN(Cc4ccc5c(c4)OCO5)CC3)cnc2c1 | ? | -1% | . | ? | -7 | -12
COC(=O)c1ccccc1NC(=O)c1nc(S(=O)(=O)Cc2cccc(C)c2)ncc1Cl | . | 2.9µM* | 1% | 2.6µM* | . | 8
COc1cc(NC(=O)Cn2c(C)cc(C)c(C#N)c2=O)cc(OC)c1 | . | 1% | ? | 2% | . | 7
COc1ccc(-c2noc(CCC(=O)NCCCN3CCC(Cc4ccccc4)CC3)n2)cc1 | ? | 15µM* | -1% | 15µM* | -64* | -2
CCO[C@H]1OC(C(=O)N2CCN(Cc3ccc4c(c3)OCO4)CC2)=C[C@@H](c2ccccc2)[C@@H]1CCCO | -13 | ? | 0% | ? | -8 | 0
CC(NC(=O)[C@H](NC(=O)[C@@H]1Cc2ccccc2CN1)c1ccccc1)c1ccccc1 (some centres not stated) | -20 | 18% | -2% | -11% | -8 | 14
CN1CCN(C(=O)c2ccc(COc3ccc(Cl)cc3Cl)cc2)CC1 | -89* | ? | 0% | ? | -4 | -22
O=C(COC(=O)CCC(=O)c1cccs1)Nc1ccccc1[N+](=O)[O-] | -12 | -3% | 2% | -1% | 15 | -5
CN(Cc1ccc(Cl)s1)C(=O)CSc1nnc(C2CC2)n1C1CC1 | 3 | 2% | 1% | 9% | -29 | 8
CC1=CC(C)(C)Nc2ccc(Cc3ccc4c(c3)C(C)=CC(C)(C)N4)cc21 | -4 | 21µM* | 3% | 21µM* | -6 | 0
CCc1ccc2oc(C(=O)NCCc3ccc(S(N)(=O)=O)cc3)cc(=O)c2c1 | 7 | -3% | . | -16% | 14 | 9
Cc1ccc(-n2cc(CNCCN3CCOC3=O)c(-c3ccc(F)cc3)n2)cc1 | -3 | 23µM* | -4% | ? | -71* | -26
